Experimental findings from PubChem BioAssay (Tox21) are described below.

The nature of test [1]: qHTS assay to identify small molecule antagonists of the estrogen related receptor (ERR) signaling pathway from Tox21 library - cell viability counter screen (AID 1224834). Also: nearly all actives have a fitted effect of over 30% in size. Also: potency is read from the fitted curve at half-maximal effect. Summed up:
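ERR reporter cells, 2,000 per well, rested 6 h, then exposed to compound in DMSO for 17.5 hours at 37 C. Viability read as fluorescence after 30 min with CellTiter-Fluor.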
(Quantitative high-throughput screening tests each substance at several concentrations.)

Test [2] concerns the target Luciferin 4-monooxygenase (Photinus pyralis) (UniProt P08659). Description: qHTS assay to identify small molecule inhibitors of firefly luciferase (AID 1224835). Also: nearly all actives have a fitted effect of over 25% in size. Also: potency is read from the fitted curve at half-maximal effect. The procedure, abridged: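 Inhibition of purified Photinus luciferase is measured by luminescence. Substrate levels (D-luciferin, ATP) sit at their KM values. Each compound is tested in a concentration series.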

Test [3] is described as follows: qHTS assay to identify small molecule agonists of the constitutive androstane receptor (CAR) signaling pathway - cell viability counter screen (AID 1224836). Also: nearly all actives have a fitted effect of over 45% in size. Also: potency is read from the fitted curve at half-maximal effect. Summed up: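 HepG2 cells stably carrying hCAR and a CYP2B6-2.2kb reporter; 15-concentration compounds plus PK11195 (final 0.75 uM), 23 hr at 37 C/5% CO2. Viability read by CellTiter-Fluor fluorescence.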
Test [4] can be described thus: qHTS assay to identify small molecule antagonists of the constitutive androstane receptor (CAR) signaling pathway - cell viability counter screen (AID 1224837). Also: nearly all actives have a fitted effect of over 45% in size. Also: potency is read from the fitted curve at half-maximal effect. Summed up:
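HepG2 cells stably carrying hCAR and CYP2B6-2.2kb reporter, stimulated with 50 nM CITCO and compounds at 15 concentrations for 23 h at 37 C. Viability measured by CellTiter-Fluor fluorescence.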

The target of test [5] is Nuclear receptor subfamily 1 group I member 3 (Homo sapiens) (UniProt Q14994). Description: qHTS assay to identify small molecule antagonists of the constitutive androstane receptor (CAR) signaling pathway (AID 1224838). Also: nearly all actives have a fitted effect of over 40% in size. Also: potency is read from the fitted curve at half-maximal effect. The procedure, abridged:
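HepG2 cells stably carrying hCAR and a CYP2B6-2.2kb luciferase reporter, seeded 4 hrs before compound (15 concentrations). Stimulated with 50 nM CITCO for 24 hr at 37 C. ONE-Glo luminescence read after 30 min at room temperature.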

For test [6] the target is unchanged. Description: qHTS assay to identify small molecule agonists of the constitutive androstane receptor (CAR) signaling pathway (AID 1224839). Also: nearly all actives have a fitted effect of over 15% in size. Also: potency is read from the fitted curve at half-maximal effect. The procedure, abridged:
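HepG2 cells stably co-transfected with hCAR and a CYP2B6-2.2kb luciferase reporter; compounds at 15 concentrations with 0.75 uM PK11195 present. After 24 hr at 37 C, luciferase read by ONE-Glo luminescence.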

Test [7] can be described thus: qHTS assay to identify small molecule antagonists of the estrogen related receptor signaling pathway with the pleiotropic PPARgamma coactivator (PGC) from Tox21 10K library - cell viability counter screen (AID 1224840; active = well fitted cell-killing curve with a large enough effect in the repeat runs, not every such curve was filed as active; also: nearly all actives have a fitted effect of over 40% in size; also: potency is read from the fitted curve at half-maximal effect). The procedure, abridged: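 PGC/ERR cells (2,000/well) plated 6 h, then compound-treated for 17.5 h at 37 C. Viability measured by CellTiter-Fluor fluorescence after 30 min at 37 C, multiplexed with the pathway assay.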

Test [8] is described as follows: qHTS assay to identify small molecule antagonists of the estrogen related receptor signaling pathway with the pleiotropic PPARgamma coactivator (PGC) from Tox21 10K library (AID 1224841; call rule not given here; also: actives are mostly falling curves and most rising ones were filed inactive; nearly all actives have a fitted effect of over 50% in size; also: potency is read from the fitted curve at half-maximal effect). Summed up:
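PGC/ERR cell line, 2,000 cells/well, pre-incubated 6 hours at 37 C, then exposed to compounds for 18 hours at 37 C; luciferase read with One-Glo luminescence after 30 min at room temperature.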

A short description of test [9]: qHTS assay to identify small molecule agonists of the estrogen related receptor signaling pathway with the pleiotropic PPARgamma coactivator (PGC) from Tox21 10K library (AID 1224842). Also: nearly all actives have a fitted effect of over 15% in size. Summed up:
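Luminescence from One-Glo (30 min, room temperature) measured after PGC/ERR cells had 18 h at 37 C with pinned compound (23 nL in DMSO). Cells had been seeded at 2,000 per well and pre-incubated 6 h.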

The target of test [10] is Thyrotropin receptor (Homo sapiens) (UniProt P16473). Description: qHTS assay to identify small molecule agonists of the thyroid stimulating hormone receptor (TSHR) signaling pathway (AID 1224843; calls by dose curve; also: nearly all actives have a fitted effect of over 45% in size; also: potency is read from the fitted curve at half-maximal effect). Summed up: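 Screening of the Tox21 10K collection used HEK293 cells engineered with TSHR at 800 cells per well. After a 30-min room-temperature compound exposure, HTRF cAMP reagents were added and fluorescence recorded 1 h later.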
Thyrotropin receptor (Homo sapiens), sequence (P16473 whole entry, looked up): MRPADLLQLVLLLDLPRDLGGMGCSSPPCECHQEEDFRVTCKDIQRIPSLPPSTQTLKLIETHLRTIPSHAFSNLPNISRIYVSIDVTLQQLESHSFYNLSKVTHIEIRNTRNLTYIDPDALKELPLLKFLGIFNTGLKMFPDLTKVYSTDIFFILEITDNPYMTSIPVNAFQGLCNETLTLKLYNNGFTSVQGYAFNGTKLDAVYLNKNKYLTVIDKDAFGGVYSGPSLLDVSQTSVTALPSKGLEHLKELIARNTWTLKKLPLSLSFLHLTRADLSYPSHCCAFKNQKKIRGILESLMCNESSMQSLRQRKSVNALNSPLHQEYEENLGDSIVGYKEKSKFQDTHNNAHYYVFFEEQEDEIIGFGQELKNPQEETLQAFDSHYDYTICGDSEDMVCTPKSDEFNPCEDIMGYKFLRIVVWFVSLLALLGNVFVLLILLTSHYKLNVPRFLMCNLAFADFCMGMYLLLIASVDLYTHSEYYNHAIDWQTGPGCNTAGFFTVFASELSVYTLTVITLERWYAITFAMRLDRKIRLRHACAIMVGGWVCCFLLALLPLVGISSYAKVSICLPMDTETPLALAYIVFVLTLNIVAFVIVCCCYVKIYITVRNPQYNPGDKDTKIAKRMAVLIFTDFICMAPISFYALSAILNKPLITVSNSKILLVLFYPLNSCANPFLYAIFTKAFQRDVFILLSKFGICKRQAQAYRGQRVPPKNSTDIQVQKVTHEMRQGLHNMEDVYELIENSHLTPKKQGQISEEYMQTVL

Several values for one entry are separate records, joined by “and”; a condition that tells them apart may be missing. Equal entries are not always repeated. Inconclusive results are not listed. A number with no mark means an inactive call. Activity calls are given as the source filed them. Unless noted, calls follow the shape of the dose curve; as a rule, active = well fitted curve in the direction sought with a large enough effect in the repeat runs; inconclusive = weak or mixed curves; inactive = no such curve, though single readings can be large; an effect the other way counts as inactive or inconclusive.

Nuclear receptor subfamily 1 group I member 3 (Homo sapiens), sequence (Q14994 whole entry, looked up): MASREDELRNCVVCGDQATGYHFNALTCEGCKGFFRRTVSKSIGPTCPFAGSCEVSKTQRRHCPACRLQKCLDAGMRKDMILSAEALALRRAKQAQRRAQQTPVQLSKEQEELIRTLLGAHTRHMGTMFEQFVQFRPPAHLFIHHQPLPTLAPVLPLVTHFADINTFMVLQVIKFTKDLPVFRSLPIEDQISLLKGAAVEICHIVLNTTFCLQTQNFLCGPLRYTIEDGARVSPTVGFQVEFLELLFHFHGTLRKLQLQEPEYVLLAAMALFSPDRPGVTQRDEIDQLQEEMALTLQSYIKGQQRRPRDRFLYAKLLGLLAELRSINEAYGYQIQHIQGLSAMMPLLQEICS
Luciferin 4-monooxygenase (Photinus pyralis), sequence (P08659 whole entry, looked up): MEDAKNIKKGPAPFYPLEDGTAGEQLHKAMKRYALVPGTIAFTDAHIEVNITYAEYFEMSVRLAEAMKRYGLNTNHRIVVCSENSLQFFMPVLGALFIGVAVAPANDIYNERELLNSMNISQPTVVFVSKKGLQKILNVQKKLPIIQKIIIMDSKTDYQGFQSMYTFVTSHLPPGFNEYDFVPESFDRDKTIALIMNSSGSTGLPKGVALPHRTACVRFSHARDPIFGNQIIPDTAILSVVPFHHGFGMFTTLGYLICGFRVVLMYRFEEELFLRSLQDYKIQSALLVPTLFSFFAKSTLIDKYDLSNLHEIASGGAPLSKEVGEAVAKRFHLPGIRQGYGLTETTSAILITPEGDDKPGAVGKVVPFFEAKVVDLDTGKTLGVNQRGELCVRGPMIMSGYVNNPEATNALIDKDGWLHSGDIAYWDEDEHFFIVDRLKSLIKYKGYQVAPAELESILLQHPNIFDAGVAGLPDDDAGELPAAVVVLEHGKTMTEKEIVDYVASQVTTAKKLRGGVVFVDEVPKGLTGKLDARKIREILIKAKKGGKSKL

Consider `OCCSSCCO`, for which the Potency result in test [1], in test [2], in test [3], in [4], in [5] and in test [6] was “inactive” in each case. The Potency entry in test [7] is “inactive”.
Take `CN1CC[C@]23c4c5ccc(O)c4O[C@H]2[C@@H](O)CC[C@H]3[C@H]1C5`: the Potency entry in [1], in [2], in test [3], in test [4], in [5] and in test [6] was “inactive” throughout. The Potency result in test [7] is “inactive”.
`C=CC(=O)NC(C)(C)CC(C)=O`: the Potency result in test [1], in [2], in test [3], in [4], in [5] and in test [6] was “inactive” in each case. The Potency entry in test [7] is “inactive”.
For the compound `CC(C)(C)OOC(C)(C)CCC(C)(C)OOC(C)(C)C`, the Potency result in test [1], in [2], in test [3], in test [4], in [5] and in test [6] was “inactive” in each case. Besides, the Potency result in test [7], in test [8], in test [9] and in [10] was “inactive” each time.
For `O=C1c2ccccc2C(=O)N1SC(Cl)(Cl)Cl`, the Potency in [1] was 24 µM (active) and 27.3 µM (active); in [2], 15.7 µM (active) and 20 µM (active); in [3], 26.9 µM (active) and 43.3 µM (active); in [4], 24 µM (active) and 19.3 µM (active); in test [5], 19.1 µM (active) and 15.4 µM (active); in test [7], 26.9 µM (active) and 24.3 µM (active). In addition, the Potency in [8] was 53.7 µM (active) and 61.1 µM (active); in test [10], 19.1 µM (active) and 12.2 µM (active). Moreover, the Potency result in test [6] and in [9] was “inactive” throughout.
On to `OCCCl`, for which the Potency entry in test [1], in [2], in test [3], in test [4], in [5] and in [6] was “inactive” each time. Also, in test [7], the Potency entry is “inactive”.
In the case of `C=CCOCC1CO1` (stereo unspecified), the Potency result in [1], in test [2], in test [3], in [4], in [5] and in test [6] was “inactive” in each case. The Potency result in [7], in test [8], in test [9] and in test [10] was “inactive” each time.
For the compound `O=C=NC1CCCCC1`, the Potency entry in test [1], in [2], in test [3], in test [4], in [5] and in test [6] was “inactive” in each case. Also, the Potency entry in test [7], in test [8], in test [9] and in test [10] was “inactive” in each case.
Consider `C=CCSSCC=C`, for which the Potency entry in [1], in test [2], in test [3], in test [4], in test [5] and in [6] was “inactive” in each case. The Potency entry in [7] is “inactive”.
With `CCCCOC(=O)CCC(=O)OCCCC`, the Potency entry in [1], in [2], in test [3], in [4], in test [5] and in [6] was “inactive” throughout. Besides, the Potency entry in [7], in test [8], in test [9] and in test [10] was “inactive” throughout.
Consider `ClCc1ccccc1Cl`, for which the Potency result in [1], in test [2], in test [3], in [4], in [5] and in test [6] was “inactive” each time. Besides, the Potency result in test [7], in [8], in test [9] and in test [10] was “inactive” in each case.
Regarding `COC(=O)Cc1ccccc1`, the Potency entry in test [1], in test [2], in test [3], in test [4], in test [5] and in test [6] was “inactive” in each case. The Potency entry in test [7] is “inactive”.
Consider `O=S(=O)(c1ccccc1)c1ccccc1`, for which the Potency result in test [1], in test [2], in [3], in test [4], in [5] and in [6] was “inactive” in each case. Further, the Potency result in test [7], in [8] and in test [9] was “inactive” each time.
For the compound `C1CS1`, the Potency result in test [1], in test [2], in test [3], in test [4], in test [5] and in test [6] was “inactive” each time. Further, the Potency entry in [7], in [9] and in [10] was “inactive” each time. The Potency in [8] is 19.8 µM (active).
Regarding `c1ccc2c(c1)sc1ccccc12`, the Potency entry in test [1], in test [3], in test [4], in [5], in [6] and in test [7] was “inactive” in each case. Besides, the Potency entry in test [8], in [9] and in test [10] was “inactive” each time. Moreover, the Potency in test [2] is 31.7 µM (active).
As to `O=[N+]([O-])c1cc(Cl)c(Cl)cc1Cl`, the Potency result in test [1], in test [2], in test [3], in test [4], in test [5] and in test [6] was “inactive” each time. The Potency entry in test [7], in test [8] and in [9] was “inactive” throughout.
Turning to `O=C([O-])c1ccccn1.O=C([O-])c1ccccn1.O=C([O-])c1ccccn1.[Cr+3]`, the Potency entry in test [1], in test [2], in test [3], in [4], in test [5] and in test [6] was “inactive” throughout. Besides, the Potency result in [7] is “inactive”.
In the case of `C[C@]12CC[C@H]3[C@@H](CCC4=CC(=O)CC[C@@H]43)[C@@H]1CC[C@@H]2OC(=O)CCc1ccccc1`, the Potency result in test [1], in test [2], in [3], in test [4], in [5] and in test [6] was “inactive” each time. In addition, the Potency entry in test [7], in test [8], in test [9] and in test [10] was “inactive” each time.
Take `COP(=O)(OC)OC(Br)C(Cl)(Cl)Br` (stereo unspecified): the Potency result in test [1], in [2], in [3], in test [4], in test [5] and in test [6] was “inactive” each time.
For `CCOP(=S)(S)OCC`, the Potency entry in test [1], in test [3], in [4], in test [5], in test [6] and in test [7] was “inactive” throughout. Also, the Potency entry in test [8], in [9] and in [10] was “inactive” throughout. For the same compound, the Potency in test [2] was 33.4 µM (active).
As for `CCCSP(=S)(OCC)Oc1ccc(SC)cc1` (stereo unspecified), the Potency entry in test [1], in test [2], in test [3], in [4], in test [5] and in test [7] was “inactive” throughout. Besides, the Potency result in test [8] and in [9] was “inactive” throughout. Moreover, the figures for the Potency in test [6] and in test [10] were 21.7 µM (active) and 19.3 µM (active), respectively.
Consider `CCNC(=O)NC(=O)/C(C#N)=N/OC`, for which the Potency entry in test [1], in test [2], in test [3], in test [4], in [5] and in test [6] was “inactive” throughout. The Potency result in test [7], in [8], in [9] and in [10] was “inactive” each time.
In the case of `Nc1cc(Cl)cc(C(=O)O)c1Cl`, the Potency entry in test [1], in test [2], in test [3], in [4], in test [5] and in test [6] was “inactive” each time. The Potency entry in test [7], in test [8] and in [9] was “inactive” each time.
Take `C=C(Cl)Cl`: the Potency entry in [1], in test [2], in test [3], in test [4], in test [5] and in [6] was “inactive” in each case. Besides, the Potency entry in test [7], in test [8], in test [9] and in [10] was “inactive” in each case.
As to `N#CC1(N=NC2(C#N)CCCCC2)CCCCC1`, the Potency result in [1], in [2], in test [3], in test [4], in [5] and in [6] was “inactive” each time. In addition, the Potency entry in test [7], in test [8] and in test [9] was “inactive” throughout.
